# Source: the antibiotic and cytotoxicity screens of Wong et al. (2023)
# Among all 39,000 compounds or so, about 3,300 (8.5%) were called active. This is one part of a sample in which actives are shown more often than they occur.
# Tested on: HepG2
# Assay: cytotoxicity call (relative viability < 0.9)
# Conditions: 10 µM
row,Structure (SMILES),cytotoxicity call
1,C[C@@H]1CN([C@@H](C)CO)C(=O)c2cc(NC(=O)c3ccccc3)ccc2O[C@@H](C)CCCCO[C@H]1CN(C)Cc1ccccc1,inactive
2,C[C@@](Cc1ccc(O)c(O)c1)(NN)C(=O)O,active
3,CC(=O)Nc1nonc1N1CCCC1=O,inactive
4,CCOc1ccc(NC(C)=O)cc1,inactive
5,COc1ccc(S(=O)(=O)Nc2ccc3c(c2)C(=O)N([C@@H](C)CO)C[C@H](C)[C@H](CN(C)Cc2ccc(Oc4ccccc4)cc2)O3)cc1,inactive
6,CC(=O)OC[C@H]1O[C@@H](NC(N)=O)[C@H](OC(C)=O)[C@@H](OC(C)=O)[C@@H]1OC(C)=O,inactive
7,C[C@@H]1CCCCO[C@H](CN(C)CC2CCCCC2)[C@H](C)CN([C@H](C)CO)C(=O)c2cc(NC(=O)Nc3ccc(C(F)(F)F)cc3)ccc2O1,active
8,O=C(C[C@H]1CC[C@H]2[C@@H](COC[C@@H](O)CN2C(=O)c2cccnc2)O1)NCC1CC1,inactive
9,COC(=O)[C@H]1[C@H](CO)[C@H]2Cn3c(cccc3=O)[C@H]2N1C(=O)C1CC1,inactive
10,C[C@H](CO)N1C[C@H](C)[C@@H](CN(C)S(=O)(=O)c2cn(C)cn2)Oc2c(NS(=O)(=O)c3cccs3)cccc2C1=O,active
11,CC(C)NC(=O)N(C)C[C@@H]1Oc2ccc(NC(=O)c3ccncc3)cc2CC(=O)N([C@@H](C)CO)C[C@H]1C,inactive
12,C[C@@H]1CN([C@@H](C)CO)C(=O)c2cc(NC(=O)Nc3ccc(C(F)(F)F)cc3)ccc2O[C@@H](C)CCCCO[C@H]1CN(C)S(=O)(=O)c1cn(C)cn1,inactive
13,Cn1cc(C[C@@H](N)C(=O)O)c2ccccc21,inactive
14,CC(C)NC(=O)Nc1ccc2c(c1)CC(=O)N([C@H](C)CO)C[C@H](C)[C@H](CN(C)S(=O)(=O)c1cccs1)O2,inactive
15,C[C@@H]1CN([C@@H](C)CO)C(=O)c2cc(C#Cc3cccnc3)cnc2O[C@H]1CN(C)S(=O)(=O)c1ccccc1F,inactive
16,CO[C@H]1O[C@H](CO)[C@@H](OC(=O)Nc2cccc(F)c2)[C@@H]2OC(=O)[C@H](Cc3cccc(Br)c3)C/C=C/C[C@@H](Cc3cccc(Br)c3)C(=O)O[C@@H]12,inactive
17,O=C(C[C@@H]1C[C@@H]2c3cc(NS(=O)(=O)c4ccc(F)cc4)ccc3O[C@@H]2[C@@H](CO)O1)NCc1ccc(Oc2ccccc2)cc1,inactive
18,COc1ccc2c3c(n(c2c1)C)[C@@H](CO)N(C[C@]13CCN(CC1)C(=O)c1cnccn1)C(=O)c1cnccn1,inactive

row,Structure (SMILES),cytotoxicity call
1,C[C@@H]1CCCCO[C@@H](CN(C)Cc2ccc(C(F)(F)F)cc2)[C@H](C)CN([C@@H](C)CO)C(=O)c2cc(NC(=O)Nc3ccc(F)cc3)ccc2O1,inactive
2,COc1c(N2CC3CCCNC3C2)c(F)cc2c(=O)c(C(=O)O)cn(C3CC3)c12.Cl (stereo not given),inactive
3,COc1cccnc1N,inactive
4,Cc1noc(C)c1S(=O)(=O)Nc1ccc2c(c1)CC(=O)N([C@@H](C)CO)C[C@H](C)[C@@H](CN(C)Cc1ccc(C(=O)O)cc1)O2,inactive
5,CN(C)CC(=O)N[C@@H]1C=C[C@@H](CC(=O)NCCN2CCCCC2)O[C@H]1CO,inactive
6,COc1ccc(CN(C)C[C@@H]2Oc3ccc(NC(=O)Nc4cccc5ccccc45)cc3C(=O)N([C@@H](C)CO)C[C@H]2C)cc1,inactive
7,COc1cc(/C=C/C(=O)NCCCNC(=O)/C=C/c2cc(OC)c(OC)c(OC)c2)cc(OC)c1OC,inactive
8,C[C@@H]1CN([C@H](C)CO)C(=O)c2cccc(N(C)C)c2O[C@@H]1CN(C)S(C)(=O)=O,inactive
9,C[C@@H]1CN([C@H](C)CO)C(=O)Cc2cc(NS(=O)(=O)c3ccc(F)cc3)ccc2O[C@H]1CN(C)CC1CC1,inactive
10,COc1ccc(NC(=O)N(C)C[C@@H]2Oc3ncc(C#CC(C)C)cc3C(=O)N([C@@H](C)CO)C[C@H]2C)cc1,inactive
11,C[C@@H]1CN([C@@H](C)CO)C(=O)Cc2cc(NC(=O)CCCCCC(=O)Nc3ccccc3N)ccc2O[C@@H]1CN(C)Cc1ccc(Oc2ccccc2)cc1,active
12,COc1ccc([C@@H]([C@H](Cc2ccccc2)OC(C)=O)N2C[C@@H](OC(C)=O)[C@@H]3[C@H]([C@@H]2Cc2ccccc2)N(C)O[C@H]3c2ccccc2)cc1,inactive
13,C[C@H](O)C#Cc1ccc2c(c1)O[C@@H](CN(C)C(=O)C1CCCCC1)[C@H](C)CN([C@@H](C)CO)S2(=O)=O,inactive
14,C[C@H]1CCCCO[C@@H](CN(C)Cc2ccc(C(F)(F)F)cc2)[C@@H](C)CN([C@@H](C)CO)C(=O)c2cc(NC(=O)Nc3ccc(C(F)(F)F)cc3)ccc2O1,active
15,CC(C)CN[C@H]1CCS(=O)(=O)C1,inactive
16,COCC(=O)Nc1ccc2c(c1)C(=O)N(C)C[C@H](OC)[C@H](C)CN(Cc1ccccc1OC)[C@H](C)CO2,inactive
17,Cc1ccc(S(=O)(=O)Nc2ccc3c(c2)C(=O)N([C@@H](C)CO)C[C@@H](C)[C@@H](CN(C)C(=O)Nc2ccc(F)cc2)OCCCC[C@@H](C)O3)cc1,inactive
